Screening data: PubChem BioAssay, National Center for Advancing Translational Sciences (NCATS)
In the library only some 10% were active in any assay of this set; here they are far more common.
Pf growth 48h = P. falciparum growth inhibition at 48 hours (one generation). P. falciparum luciferase growth in erythrocytes, 48 h. Potency, µM (series often up to 28.7 µM), actives largely listed as inhibitors. 5.9% of 310,000 active. AID 504832; active means well fitted inhibition curve with a large enough effect; inconclusive means small, poorly fitted or top-dose-only effect, or another doubt; inactive means no such curve, though single readings can be large or run the other way
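Parasite viability was followed by luminescence of a genomically integrated firefly luciferase. Cultures held 0.1% parasitemia at 2% hematocrit (final), incubated under 5% CO2 at 37 C.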
Pf growth 96h = inhibits malaria parasite growth, 96 h; P. falciparum luciferase reporter growth, 96 h; Potency, µM (highest dose often 28.7 µM), hits mostly inhibitors; 6.9% of 320,000 active; AID 504834; active means well fitted inhibition curve with a large enough effect; inconclusive means small, poorly fitted or top-dose-only effect, or another doubt; inactive means no such curve, though single readings can be large or run the other way
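96 h incubation, 37 C, 5% CO2, of luciferase-reporter P. falciparum-infected RBCs (2% hematocrit, 0.05% parasitemia final) with test compounds; endpoint luminescence.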
NS1 inh = inhibitors of influenza NS1 protein function. Potency, µM (top dose mostly 46.1 µM). 0.4% of 270,000 active. AID 2326; further: actives are rising curves; nearly all actives have a fitted effect of over 50% in size
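Growth recovery, yeast-based: influenza A NS1 expressed in S. cerevisiae causes slow growth, and suppressors are detected by OD600. The parent strain without NS1 is used as positive control.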
SARS PLpro yeast = SARS-CoV PLP inhibition in yeast. S. cerevisiae expressing SARS-CoV PLpro, growth rescue. Potency, µM (doses to about 32.9 µM), most hits filed as activators. 0.19% of 330,000 active. AID 485353; further: nearly all actives have a fitted effect of over 55% in size
Large screens that a line does not name were inactive. Unless noted, the call rests on the fitted dose curve.

Oc1ccccc1-n1c(-c2ccccc2)ccc1-c1ccccc1	Pf growth 48h 9.3µM, Pf growth 96h 5.9µM
COc1ccc(CCNC(=O)NC2CCCCC2)cc1	none
Clc1ccc2c(NCCNC3CCCCC3)ccnc2c1	none (no result: Pf growth 48h, Pf growth 96h, SARS PLpro yeast)
COc1cc(-c2nc(CN(C)Cc3nnc(C)o3)c(C)o2)ccc1F	Pf growth 96h inconclusive
NNC(=O)C(Cc1c[nH]c2ccccc12)NC(=O)c1ccccc1 (stereo not drawn)	Pf growth 48h inconclusive
CCn1cc(C(=O)N[C@H](C(=O)NCCN2CCOCC2)C(C)C)c(=O)c2cc3c(cc21)OCO3	none
CC(C)Oc1ccc(C(=O)OCC(=O)N2CCCc3ccccc32)cc1	none (no result: NS1 inh)
COc1cc(C2CC(=O)c3cnc(N4CCN(Cc5ccccc5)CC4)nc3C2)cc(OC)c1OC (stereo not drawn)	Pf growth 48h 9.3µM
CC(C)(C)C1CCC(CN2C(Nc3ccccc3)=NC[C@@H]2Cc2ccccc2)CC1 (stereo partly drawn)	none (no result: Pf growth 48h, Pf growth 96h, NS1 inh)
CCOC(=O)N1CCN(c2ncnc3scc(-c4ccccc4)c23)CC1	Pf growth 48h inconclusive, Pf growth 96h inconclusive
Cc1cc(/C=N/NC(N)=S)c(C)n1-c1ccc(Br)cc1	Pf growth 48h inconclusive, SARS PLpro yeast inconclusive (no result: NS1 inh)
O=C(NCCSCc1ccccc1)c1ccc(C2SCC(=O)N2Cc2ccccc2)cc1 (stereo not drawn)	Pf growth 96h 7.4µM (no result: Pf growth 48h)
CC(C)n1nnc(-c2ccc(OCc3ccccc3F)cc2)n1	Pf growth 96h 8.28µM
CC1(C)S[C@@H]2[C@H](NC(=O)[C@@H](N)c3ccccc3)C(=O)N2[C@H]1C(=O)O[C@H]1OC(=O)c2ccccc21	Pf growth 96h inconclusive (no result: NS1 inh, SARS PLpro yeast)
COc1ccc(CCCNC(=O)C2CCC(=O)N(CCc3cccc(F)c3)C2)cc1 (stereo not drawn)	Pf growth 96h 4.1µM
CN(C)C(=O)CCSc1nnc(-c2ccco2)o1	none (no result: NS1 inh)
Cc1cc(NC(=O)CSc2nnc(-c3ccc(Br)o3)n2Cc2ccccc2)no1	Pf growth 48h inconclusive, Pf growth 96h inconclusive
CCc1ccc(N2CSC3=C(C#N)C(c4cccs4)CC(=O)N3C2)cc1 (stereo not drawn)	none (no result: Pf growth 96h)
CN(C)C1=NC[C@H](Cc2ccccc2)N1CCCC1CCCC1	Pf growth 48h 9.3µM, Pf growth 96h inconclusive (no result: NS1 inh)
CC(C)N(Cc1ccccc1)C(=O)CN1C(=O)COc2ccc(S(=O)(=O)N3CCCCCC3)cc21	Pf growth 48h 0.828µM
OCC1(CCc2ccccc2)CCCN(CCCc2ccccc2)C1 (stereo not drawn)	Pf growth 48h inconclusive
COc1ccc(Br)cc1CN(C)C(=O)c1cnc(C)cn1	none
CCO[C@H]1OC(C(=O)N2CCN(Cc3ccc4c(c3)OCO4)CC2)=C[C@@H](c2ccc3c(c2)OCO3)[C@@H]1CCCO	Pf growth 48h 5.86µM, Pf growth 96h 13.1µM
Cc1[nH]c2ccc(C(=O)OCC(=O)Nc3cccc(S(N)(=O)=O)c3)cc2c1C	none (no result: NS1 inh)
Cc1sc2nc(CN3CCCC3)nc(N3CCN(S(=O)(=O)c4ccccc4)CC3)c2c1C	Pf growth 48h 10.4µM, Pf growth 96h 4.65µM (no result: NS1 inh)
COc1cc2c(cc1OC)CN(CC(=O)Nc1ccc(Cl)c(S(=O)(=O)N(C)C)c1)CC2	Pf growth 48h 13µM, Pf growth 96h inconclusive (no result: NS1 inh)
Cc1ccc(S(=O)(=O)NC(=O)Nc2ccc(F)cc2)cc1	Pf growth 96h inconclusive
COc1cc(/C=N/N=C(N)N)ccc1OCc1ccc(Cl)cc1	Pf growth 48h inconclusive
CCCc1nc2ccccc2c(C(=O)OCC(=O)N2CCc3ccccc32)c1CC	Pf growth 48h inconclusive, Pf growth 96h 8.3µM
O=C(CN(CC1CCCO1)C(=O)CNS(=O)(=O)c1ccc(F)cc1)NC1CCCCC1 (stereo not drawn)	none
CC(=O)N1CCN(S(=O)(=O)c2cccc(C(=O)Nc3ccc(C)cn3)c2)CC1	none
Cc1onc(-c2c(F)cccc2Cl)c1C(=O)Nc1cccc(S(=O)(=O)NC2=NCCC2)c1	Pf growth 48h inconclusive (no result: NS1 inh)
COc1ccc(NS(=O)(=O)c2ccc(C)c(C(=O)NC3CCN(Cc4ccccc4)CC3)c2)cc1	Pf growth 48h 10µM, Pf growth 96h 7.4µM
COc1ccc(C)cc1NC(=S)N1CCN(c2ccccn2)CC1	Pf growth 96h 1.04µM
COc1ccc(-c2c(-c3cc(OC)cc(OC)c3)n(C)c3ccc(-c4ccc5c(c4)OCCO5)cc23)cc1	none (no result: Pf growth 48h, Pf growth 96h, NS1 inh)
C=C1C(=O)[C@@]23[C@H](O)C[C@@H]4C(C)(C)CC[C@H](O)[C@]4(C)[C@@H]2C[C@H](O)[C@@H]1[C@H]3O	Pf growth 48h 9.3µM, Pf growth 96h 4.1µM
O=C(NC(c1ccccc1)c1ccccc1)c1ccc(Br)o1	Pf growth 48h inconclusive (no result: Pf growth 96h)
C/C(=N\NC(=O)c1cccc(S(=O)(=O)N2CCOCC2)c1)c1ccc(O)cc1	Pf growth 96h 0.59µM (no result: NS1 inh)
